Compound activity as filed in PubChem.
This is a sample that favours compounds with a hit; in the whole collection about 21% have one here.
Shiga toxin inh – Shiga toxin inhibition. AID 2315. Vero cells, Shiga toxin protein synthesis inhibition reporter. inhibition, % at 38.7 µM. hit rate 9.2% among 290,000; in the data active = inhibition mostly above about 28%, no sharp cut-off; inactive = mostly below about 43%; also: 0% is about no effect
NS1 function inh – blocks influenza NS1 protein function; Potency, µM (titrated, usually from 46.1 µM), for inactives: at the highest dose activity, positive = more growth; hit rate 0.4% among 270,000; calls by dose curve; also: potency is read from the fitted curve at half-maximal effect; actives are rising curves; nearly all actives have a fitted effect of over 50% in size
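Growth recovery, yeast-based: influenza A NS1 expressed in S. cerevisiae causes slow growth, and suppressors are detected by OD600. The parent strain without NS1 is used as positive control.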
Pf growth 96h – inhibits malaria parasite growth, 96 h; hit rate 6.9% among 320,000; P. falciparum luciferase reporter growth, 96 h; Potency, µM (titrated, usually from 28.7 µM), for the others: at the top dose activity change, negative = inhibition, usual class: inhibitors; also: potency is read from the fitted curve at half-maximal effect; % is scaled to controls: 0 for no effect and ±100 for the full control effect
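96 h incubation, 37 C, 5% CO2, of luciferase-reporter P. falciparum-infected RBCs (2% hematocrit, 0.05% parasitemia final) with test compounds; endpoint luminescence.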
Pf growth 48h – P. falciparum growth inhibition at 48 hours (one generation) | P. falciparum luciferase growth in erythrocytes, 48 h | Potency, µM (highest dose often 28.7 µM), without a hit: at the top dose activity change, negative = inhibition, most hits filed as inhibitors | AID 504832 | hit rate 5.9% among 310,000; also: potency is read from the fitted curve at half-maximal effect; % is scaled to controls: 0 for no effect and ±100 for the full control effect
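Parasite viability was followed by luminescence of a genomically integrated firefly luciferase. Cultures held 0.1% parasitemia at 2% hematocrit (final), incubated under 5% CO2 at 37 C.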
Cycloheximide cs – counter-screen hit for Shiga toxin inhibitors, cycloheximide | cell reporter, cycloheximide protein synthesis inhibition counterscreen | max response, % | hit rate 12% among 300,000 | AID 2314; in the data active = max response mostly above about 13%, no sharp cut-off; inactive = mostly below about 14%; also: read at 38.3 µM for the half of the compounds with a filed dose; 0% is about no effect
* marks the source's active call; other numbers are inactive results; i = inactive; ? = inconclusive; . = no result given; + = active, no number; [ ] = dose if it differs, or a comment. Unless noted, calls follow the shape of the dose curve; as a rule, active = well fitted inhibition curve with a large enough effect; inconclusive = small, poorly fitted or top-dose-only effect, or another doubt; inactive = no such curve, though single readings can be large or run the other way.

SMILES | Shiga toxin inh | NS1 function inh | Pf growth 96h | Pf growth 48h | Cycloheximide cs
O=C(CSCc1ccccc1Cl)NNC(=S)Nc1ccccc1 | 33 | 18% | 80% | 55% | 11*
C[C@@H]1C[C@@H]2OC(=O)[C@]3(C)[C@H]2[C@@H](OC3(C)O)[C@]2(C)C(=O)C=C[C@H]12 (some centres not stated) | 26* | 2% | ? | 13µM* | 31*
COc1ccc(C(CNC(=O)c2ccc(S(=O)(=O)N3CCCC3)cc2)N2CCOCC2)cc1 (configuration not stated) | -2 | 7% | ? | ? | 1
CC(C)(C)OC(=O)NCCCCCNC(=O)c1[nH]cnc1C(=O)N[C@@H](Cc1ccccc1)C(=O)OCc1ccccc1 | -7 | 24% | 12µM* | 8.3µM* | -3
CCc1cc[n+](/C(C(=S)Nc2cccc(C)c2)=C(/[O-])c2ccc(C)c([N+](=O)[O-])c2)cc1 | 5 | 3% | 0.15µM* | ? | -1
O=C1NN=C(CSc2n[nH]c(=S)s2)CS1 | -12 | 7% | 34% | -12% | 0
CCCCC(=O)Nc1ccc2c(c1)oc1ccccc12 | 73* | 6% | 278% | 361% | 25*
Cc1cc(/C=C(\C#N)C(=O)N2CCCCC2)cc(C)c1O | 51* | -5% | -17% | -18% | 17
CC(C)=CC(=O)O[C@H]1[C@@H]2[C@H](C)C(=O)O[C@@H]2C[C@@H](C)[C@@H]2[C@@H](O)CC(=O)[C@]21C | -5 | ? | 24% | 34% | -7
COc1ccc2oc(=O)c(C(=O)NC(C)c3ccccc3)cc2c1 (configuration not stated) | 54 | 3% | -7% | ? | 18*
Cc1ccc(NC(=O)Nc2ccc(Cl)cc2)c(Br)c1 | + | 16% | 0% | 37% | 28*
COc1ccc(CNC(=O)COC(=O)c2cc(-c3ccc(Cl)s3)nc3ccccc23)cc1 | 25 | 7% | . | -5% | 11
OC(c1ccc(Cl)cc1Cl)C(Cc1cccnc1)n1cncn1 (configuration not stated) | -27 | 2% | 13µM* | ? | 6
COCCNC(=O)C(c1ccc(C)cc1)N(Cc1ccco1)C(=O)CCC(=O)Nc1ccccn1 (configuration not stated) | 2 | -18% | 1% | -21% | -1
COc1cc([N+](=O)[O-])ccc1N1C(=O)C2C3C=CC(C4CC34)C2C1=O (configuration not stated) | 15 | . | -4% | 55% | 12
CC(NC(=O)c1cc(COc2ccccc2)on1)c1nccs1 (configuration not stated) | 75* | -15% | ? | 60% | 28*
O=C(NNC(=O)c1ccccc1-c1ccccc1C(=O)O)c1cccc([N+](=O)[O-])c1 | -3 | -1% | 17% | 9% | 0
CC(CCc1ccccc1)NC(=O)CCNS(=O)(=O)c1ccccc1C(F)(F)F (configuration not stated) | . | . | -73% | ? | .
C=CCNc1nc2ccccc2nc1NS(=O)(=O)c1ccc(OC)cc1 | -2 | -13% | 8% | -2%[0.00184 µM] | -2
O=C(Nc1ccc(-n2cnnn2)cc1)c1cc(S(=O)(=O)N2CCCC2)ccc1Cl | . | . | 1% | ? | .
Cc1cccc(C(=O)O)c1NC(=O)Cc1cccc2ccccc12 | -10 | 6% | 0% | -11% | -3
O=C(O)CCC(=O)Nc1ccc2ccccc2c1 | . | 2% | . | . | .
Brc1ccc(-c2ncc(-c3ccccc3)cn2)cc1 | 136* | 5% | ? | . | 46*
O=c1oc(-c2ccccc2)nc2sc3c(c12)CCC3 | 70* | -1% | 20% | 5% | 70*
COc1ccc(CC(=O)OCC(=O)Nc2ncc(Cl)c(C)c2Cl)cc1 | . | . | 68% | 8% | .
SMILES | Shiga toxin inh | NS1 function inh | Pf growth 96h | Pf growth 48h | Cycloheximide cs
O=C(CS(=O)(=O)c1ccccc1)Nc1ncc([N+](=O)[O-])s1 | -6 | 26% | 1% | 12% | -4
Cc1nc2sc3c(c2c(=O)o1)CCCC3 | 23 | -9% | 2.1µM* | 22% | -4
OCCC1CN(Cc2ccc(-n3cccn3)cc2)CCN1Cc1ccccc1 (configuration not stated) | -8 | -1% | 8.3µM* | -10% | -2
Oc1ccc(N=Nc2nc(-c3ccccc3)c(-c3ccccc3)[nH]2)cc1 | 9 | 25% | ? | ? | -4
Cc1cccc(C)c1OCC(=O)Nc1ccc(NC(=O)c2ccco2)cc1 | -1 | -5% | ? | ? | 9
CCCC1C2C(=O)N(c3ccccc3OCC)C(=O)C2ON1c1ccccc1 (configuration not stated) | 25 | -6% | . | -15% | -1
O=C(O)c1cccc(-c2ccc(/C=N/Nc3nn[nH]n3)o2)c1 | 10 | . | 35% | 41% | 10
CCCCCC(=O)Nc1ccc2ccccc2c1 | 61* | 4% | 83% | 66% | 50*
CN(Cc1c(F)cccc1Cl)C(=O)CNC(=O)c1cccs1 | 94* | 5% | ? | 57% | 39*
CC(C)OC(=O)CSc1nnc(-c2ccccn2)n1N | 25 | -2% | 15% | 5% | -2
COc1ccc2cc(CN(CC3CCCO3)C(=S)Nc3ccccc3)c(=O)[nH]c2c1 (configuration not stated) | -7 | 10% | ? | 9.3µM* | 3
Cc1ccc(C(=O)COC(=O)c2ccc(-c3cnc4ccccc4n3)cc2)cc1C | -5 | 17% | 48% | 36% | 14*
CCN(CC)CCn1c2c(c(SCC(=O)Nc3ccc4c(c3)OCCO4)nc1=O)CCCC2 | . | . | 2.9µM* | ? | .
O=C(Nc1ccc2c(c1)OCO2)c1nn(-c2ccccc2)c(=O)c2ccccc12 | -8 | -15% | 13µM* | 12µM* | -4
O=C(CN1CCN(S(=O)(=O)N2CCOCC2)CC1)Nc1cc(Cl)cc(Cl)c1 | -8 | -16% | -10% | -6% | 3
COc1ccc2[nH]cc(C(=O)CCl)c2c1 | -7 | -55% | -5% | 7% | -7
COc1cc2c(cc1NC(=O)C(C)Sc1cccc[n+]1[O-])oc1ccccc12 (configuration not stated) | 79* | -21% | 173% | 202% | 75*
O=C(N/N=C\c1cccc(OC(=O)c2ccco2)c1)c1ccc2c(c1)OCO2 | 50* | -2% | 95% | 140% | 32*
CN(C)c1cccc(C(=O)NCc2ccccc2)c1 | 59 | . | 5% | i | 34
Cc1ccc(S(=O)(=O)N(C)/N=C/C=C/c2ccccc2)cc1 | 2 | 1% | 72% | 16% | 0
CCCCC(=O)N1CCN(c2nc3ccc(OCC)cc3s2)CC1 | -2 | -9% | 12µM* | ? | 13
Cc1cc(CNC(=O)c2cc(COc3ccc(F)c(F)c3)on2)nn1C | 64* | -15% | ? | 16% | 46*
CCn1c(=O)c2cc(C(=O)NCc3cccs3)sc2c2ccccc21 | -2 | -44% | 2.3µM* | 57% | -2
CS(=O)(=O)c1ccc(Cl)c(C(=O)NC2CCSc3ccccc32)c1 (configuration not stated) | 37 | -1% | 2% | 0% | 22*
Oc1ccc(N=Nc2n[nH]c(-c3ccc(Br)cc3)n2)cc1 | 24 | 3% | 68% | 7% | 20*
O=C(NCCc1cccc(Cl)c1)c1ccc(Cl)c([N+](=O)[O-])c1 | 0 | -40% | ? | 9% | 16
O=C(O)P(=O)(O)O | . | . | ? | -3% | .
COc1ccc(CCNC(=O)CSc2nc(C)nc3sccc23)cc1OC | -3 | 0% | -6% | -6% | -1
CC(C)CN(C(=O)Cn1nnc(-c2ccc(F)cc2)n1)C1CCS(=O)(=O)C1 (configuration not stated) | . | . | 23% | ? | .
CC1N=C2c3ccccc3N=C(SCc3cc(=O)n4ccccc4n3)N2C1=O (configuration not stated) | . | 11% | . | . | .
